The supplement of paper PMC11219838
A number with no mark means an inactive call.

The molecules below were run on Caenorhabditis elegans L1 (N2) (assay: survival and reproduction score of C. elegans L1 (0: 0-10 living worms, 1: 11-20, 2: 21-50, 3: >50, 4: overgrown) (score 0-4); higher = more worms, less nematicidal, active = 1 or less; extreme values may be limits of the assay). Details: 60 µM; 6 days; temperature: 20 °C.
In short: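 In liquid NGM with E. coli HB101, approximately 20 synchronized C. elegans N2 L1s per 96-well well were exposed to compound at 60 µM final (0.6% v/v DMSO) for 6 days at 20 °C with shaking at 200 rpm in sealed plates. Survival and reproduction were judged under a dissection microscope as an ordinal rating of living worms per well. Ratings went from 0 (0–10 worms) to 4 (overgrown, starved) and were averaged over two biological replicates.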

Going from `CCn1c(SCc2nc(-c3cccs3)no2)nnc1-c1ccco1` to `COc1cccc(-c2noc(COc3ccccc3C)n2)c1`, the “survival and reproduction score” value rises from 2 to 4.

First: Cc1cccc(-c2noc(-c3ccc(F)cc3)n2)c1
Second: Cc1cccc(-c2noc(-c3ccccc3F)n2)c1
The “survival and reproduction score” value of the first is lower: 2 for the first, 4 for the second.

`CCCOc1ccc(-c2ccc(-c3nc(-c4ccccn4)no3)cc2)cc1` and `CCOc1ccc(-c2nc(-c3ccccc3)no2)cc1` are the same in “survival and reproduction score” value: 4 for the first, 4 for the second.

`COc1cccc(-c2noc(COc3ccccc3Cl)n2)c1` and `COc1cccc(OCc2nc(-c3cccc(Br)c3)no2)c1` are the same in “survival and reproduction score” value: 4 for the first, 4 for the second.

`Cc1ccc(OCc2nc(-c3ccc4c(c3)OCO4)no2)cc1C` and `Brc1ccc(-c2noc(COc3ccc4c(c3)OCO4)n2)cc1` are the same in “survival and reproduction score” value: 4 for the first, 4 for the second.

`COc1ccc(NC(=O)CSc2nnc(-c3ccc(Br)cc3)o2)cc1` and `Cc1ccc(-c2nnc(SCC(=O)Nc3ccc(F)cc3)o2)cc1` are the same in “survival and reproduction score” value: 4 for the first, 4 for the second.

`Clc1ccc(-c2nnc(SCc3ccccc3)o2)c(Cl)c1` and `Clc1ccc(CSc2nnc(-c3ccccc3Cl)o2)cc1` are the same in “survival and reproduction score” value: 4 for the first, 4 for the second.

`CCN(CC)C(=O)CSc1nnc(-c2cccc(Cl)c2)o1` and `COc1ccc(-c2nnc(SCC(=O)Nc3cc(Cl)ccc3C)o2)cc1` are the same in “survival and reproduction score” value: 4 for the first, 4 for the second.

`Cc1cccc(-c2nc(-c3ccc4c(c3)OCO4)no2)c1` and `Clc1ccccc1-c1nc(-c2ccc3c(c2)OCO3)no1` are the same in “survival and reproduction score” value: 4 for the first, 4 for the second.

`COc1ccc(-c2nc(C3CCCCC3)no2)cc1` and `O=C(CSc1nnc(-c2ccc(Cl)cc2)o1)NC1CCCCC1` are the same in “survival and reproduction score” value: 4 for the first, 4 for the second.

`COc1ccc(-c2noc(COc3ccc(Cl)c(C)c3)n2)cc1` and `COc1ccc(OCc2nc(-c3cccc(Br)c3)no2)cc1` are the same in “survival and reproduction score” value: 4 for the first, 4 for the second.

`Cc1ccccc1-c1nnc(SCC(=O)Nc2cc(C(F)(F)F)ccc2N2CCOCC2)o1` and `COc1ccc(Cl)cc1NC(=O)CSc1nnc(-c2ccncc2)o1` are the same in “survival and reproduction score” value: 4 for the first, 4 for the second.

`CCc1ccc(OCc2nc(-c3ccc(Cl)cc3)no2)cc1` and `Cc1ccccc1-c1noc(COc2ccccc2)n1` are the same in “survival and reproduction score” value: 4 for the first, 4 for the second.

`COc1nc(-c2ccccc2)ccc1-c1noc(-c2ccccc2C)n1` and `Cc1ccc(C(=O)Nc2ccccc2-c2nc(-c3cccnc3)no2)cc1C` are the same in “survival and reproduction score” value: 4 for the first, 4 for the second.

`Cc1cc(OCc2nc(-c3cccnc3)no2)cc(C)c1Br` and `CCCC(=O)Nc1ccccc1-c1nc(-c2cccnc2)no1` are the same in “survival and reproduction score” value: 4 for the first, 4 for the second.

First: Cc1ccc(-c2nnc(SCc3ccccc3Cl)o2)cc1
Second: CCOc1ccccc1-c1nc(-c2ccc(Br)cc2)no1
The “survival and reproduction score” value of the first is higher: 4 for the first, 3 for the second.

For `COc1ccc(-c2noc(-c3cccc(C)c3)n2)cc1`, the “survival and reproduction score” value was 0 (active).
`Cc1ccc(-c2nc(-c3cccc(C)c3)no2)cc1` was tested, and the “survival and reproduction score” value was 1 (active).
For `CCC(=O)Nc1ccccc1-c1nc(-c2ccncc2)no1`, the “survival and reproduction score” value was 1 (active).
For `O=C(Nc1ccc(-c2noc(COc3ccccc3)n2)cc1)c1ccc(F)cc1`, the “survival and reproduction score” value was 1 (active).
With `Cc1ccc(-c2nnc(SCc3ccccc3)o2)cc1` the “survival and reproduction score” value was 0 (active).
For `Fc1ccccc1-c1nc(-c2ccccc2)no1`, the “survival and reproduction score” value was 0 (active).
`Cc1ccc(-c2nc(-c3ccc(F)cc3)no2)cc1` was tested, and the “survival and reproduction score” value was 0 (active).
